Screens from PubChem BioAssay.
HP1b chromo inh – inhibitors of HP1-beta chromodomain binding to methylated histone tails. P83916. AlphaScreen HP1-beta / biotin-H3K9me3 peptide binding. Potency, µM (titrated, usually from 114 µM), for the others: top-dose activity change, negative = inhibition, usual class: inhibitors. 0.56% of 390,000 active. AID 540317; further: potency means the concentration at half of the fitted maximal effect; nearly all actives have a fitted effect of over 70% in size
Target sequence (P83916 whole entry, looked up): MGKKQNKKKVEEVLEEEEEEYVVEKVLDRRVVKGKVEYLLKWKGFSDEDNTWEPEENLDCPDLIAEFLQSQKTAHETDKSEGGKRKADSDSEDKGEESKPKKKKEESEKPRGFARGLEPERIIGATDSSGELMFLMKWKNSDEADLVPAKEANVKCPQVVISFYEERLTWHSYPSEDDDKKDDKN
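Compound inhibition of the preformed complex between 50 nM HP1-beta and 50 nM biotinylated H3K9me3 peptide was read by AlphaScreen. Buffer was PBS pH 7.4 with 0.01% Tween-20. Incubations ran 30 min at room temperature, with 10 ug/mL donor/acceptor beads.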
BAZ2B block – BAZ2B (human) inhibition. AlphaScreen BAZ2B-H3K14Ac peptide displacement. Potency, µM (highest dose often 114 µM), inactives show at the top dose activity change, negative = inhibition, most hits filed as inhibitors. 4.4% of 360,000 active; further: potency means the concentration at half of the fitted maximal effect; on the % scale 0 is the no-effect control and ±100 the full control effect; nearly all actives have a fitted effect of over 60% in size
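BAZ2B 50 nM plus b-H3(5-23)K14Ac 50 nM, PBS pH 7.4/0.01% Tween-20, 30 min RT; compound added (max 110 uM), 30 min RT; streptavidin donor/Ni-chelate acceptor beads 10 ug/mL final, 20 min dark; AlphaScreen read.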
CtBP-E1A blk – inhibitors of CtBP/E1A interaction; AlphaScreen GST-E1A/His-CtBP binding, 1536-well; hits give low values; activity change, % (no concentration beside the values); 0.49% of 340,000 active; AID 651724; in the data active means activity change below about -65%; inconclusive means mostly about -30% to -63%; further: on the % scale 0 is the no-effect control and ±100 the full control effect
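Protein mix (5X: 125 nM each GST-E1A, His-CtBP) was incubated with pinned compound 2 h at 37 deg C in dark, in 50 mM Tris pH 8.0 buffer with 300 mM NaCl. Glutathione donor and nickel acceptor beads followed; AlphaScreen signal read after 1 h.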
Six1-Eya2 blk – inhibitors of human Six1/Eya2 interaction. activity change, % (concentration not given with the values). AlphaScreen GST-Six1/His-Eya2 binding, biochemical; hits give low values. Q15475+O00167. 0.56% of 360,000 active; in the data active means activity change below about -65%; inconclusive means mostly about -30% to -63%; further: on the % scale 0 is the no-effect control and ±100 the full control effect
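Homogeneous AlphaScreen proximity assay pairing GST-Six1 with His-tagged Eya2 (added as 5X mix: 250 nM and 500 nM) in 50 mM Tris pH 8.0, 300 mM NaCl, 1 mM TCEP. Glutathione donor and nickel acceptor beads; 1 h, 37 °C, dark.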
G9a inh – blocks human histone lysine methyltransferase G9a; AID 504332; 8.8% of 350,000 active; Potency, µM (top dose mostly 102 µM), for inactives: at the top dose activity, negative = inhibition, most hits filed as inhibitors; G9a H3K9 monomethylation, AlphaScreen, 2 h; further: potency means the concentration at half of the fitted maximal effect; on the % scale 0 is the no-effect control and ±100 the full control effect; nearly all actives have a fitted effect of over 75% in size
Target sequence (Q96KQ7 913-1193 limits assumed): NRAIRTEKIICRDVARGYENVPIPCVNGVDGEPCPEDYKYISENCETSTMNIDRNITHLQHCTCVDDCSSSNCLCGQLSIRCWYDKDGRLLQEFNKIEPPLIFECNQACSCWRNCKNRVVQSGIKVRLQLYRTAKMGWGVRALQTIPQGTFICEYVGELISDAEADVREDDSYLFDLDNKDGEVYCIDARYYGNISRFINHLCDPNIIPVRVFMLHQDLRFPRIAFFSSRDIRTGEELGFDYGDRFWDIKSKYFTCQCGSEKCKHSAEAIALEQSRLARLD
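Quantitative HTS format: methyltransferase activity on a biotin-tagged H3K9 peptide is measured by AlphaScreen, using a rabbit anti-monomethyl-H3K9 antibody with streptavidin donor and anti-IgG acceptor beads. Final levels are 20 nM enzyme, 500 nM peptide, 20 uM SAM; 2 h RT.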
JMJD2A Tudor – blocks the human JMJD2A Tudor domain | Potency, µM (top dose mostly 114 µM), without a hit: at the highest dose activity change, negative = inhibition, usual class: inhibitors | AID 504339 | AlphaScreen JMJD2A-Tudor / H3K4me3 peptide binding | 4.4% of 390,000 active; further: potency means the concentration at half of the fitted maximal effect; on the % scale 0 is the no-effect control and ±100 the full control effect; nearly all actives have a fitted effect of over 50% in size
* marks the source's active call; other numbers are inactive results; ? = inconclusive; . = no result given; [ ] = dose if it differs, or a comment. Only some compounds are listed: those with a hit (about 10% of all), similar ones and a draw of the others. Unless noted, the call rests on the fitted dose curve; in most records, active means well fitted inhibition curve with a large enough effect; inconclusive means small, poorly fitted or top-dose-only effect; inactive means no such curve, though single readings can be large or run the other way.

SMILES	HP1b chromo inh	BAZ2B block	CtBP-E1A blk	Six1-Eya2 blk	G9a inh	JMJD2A Tudor
CN1CCc2c(sc(NC(=O)c3ccc(S(=O)(=O)N4CCOCC4)cc3)c2C(N)=O)C1	20%	1%	2	-4	40µM*	-27%
c1cncc(Nc2nc(-c3cccnc3)cs2)c1	14%	4%	-18	-10	?	-27%
O=S(=O)(c1ccc(-c2csc(=Nc3ccc(OC(F)(F)Cl)cc3)n2CCCO)cc1)N1CCCC1	-27%	89µM*	.	.	1µM*	?
FC(F)(F)c1ccccc1-c1ccc2ncnc(NCc3cccnc3)c2c1	.	.	.	.	-45%[0.501 µM]	.
Cn1ccnc1-c1nc2ccccc2[nH]c1=O	20%	18µM*	-17	-22	2.5µM*	35µM*
CN(CCC#N)C(=O)COC(=O)c1c2c(nc3ccccc13)/C(=C/c1ccco1)CC2	?	45µM*	-13	?	22µM*	89µM*
Cc1ccc(NC(=O)CS(=O)CC(=O)N(CC(=O)NC2CCCC2)c2cccc(C)c2C)cc1 (centres undefined)	28%	19%	11	0	1%[59 µM]	-19%
COc1cccc(-c2nnc(SCc3ccc(C#N)cc3)n2Cc2ccco2)c1	10%	-29%	-14	-15	35µM*	?
O=C(O)c1ccccc1NS(=O)(=O)c1ccc2ccccc2c1	21%	-17%	-2	17	2%[12.7 µM]	-7%
Cc1c(NC(=O)Nc2ccc([N+](=O)[O-])cc2)c(=O)n(-c2ccccc2)n1C	13%	-3%	8	5	18%	16µM*
CCN(CC)Cc1c(O)ccc2occ(C(=O)c3ccccc3)c12	48%	-25%	-2	0	-8%	-14%
Cc1oc(-c2ccc(Cl)cc2)nc1CS(=O)CC(=O)NCCc1ccccc1 (centres undefined)	20%	-13%	.	.	6%[59 µM]	-27%
CCCNC(=O)C1(C)CCN(C(=O)c2ccc(C)c(F)c2)C1 (centres undefined)	.	.	6	3	.	.
O=C(CSc1nccn1Cc1ccco1)Nc1ccc(OC(F)(F)F)cc1	-1%[57 µM]	?	.	.	-44%[59 µM]	?
N#Cc1ccc(OCC(=O)Nc2ccncc2)cc1	35%	-11%	-4	2	50µM*	-2%
CCc1cccc(NC(=O)CCS(=O)(=O)c2ccc3nc(C)sc3c2)c1	28%	-16%	.	.	11µM*	-21%
CN(C)CCCNCCCNC(=O)/C=N/O	12%	-6%	11	1	32µM*	?
O=[N+]([O-])c1ccccc1/C=C/CN1CCSCC1	?	50µM*	.	0	.	13µM*
CCOC(=O)c1c(C)n(CCOc2ccccc2)c2ccc(O)cc12	10%	3%	-2	-1	4µM*	-11%
Cc1cc(Cl)c(OCCCn2cncn2)c(Br)c1	60%	0%	5	2	9%[12.7 µM]	-10%
Cc1cccc(C2NC(c3cccc(C)c3)C(C)C(=O)C2C)c1 (centres undefined)	71%	26%	.	16	35%	34%
COc1ccc(CC(N)c2csc(Nc3ccccn3)n2)cc1 (centres undefined)	.	.	-92*	-88*	.	.
COc1ccc(S(=O)(=O)N2CCCCC2c2cc(C(=O)Nc3ccc4c(c3)OCO4)no2)cc1 (centres undefined)	.	.	-10	-15	.	.
O=C1Nc2ccccc2Oc2cc(Oc3ccccc3)ccc21	?	45µM*	.	.	?	50µM*
C=CCNC(=O)[C@H]1N2C(=O)c3ccccc3C2SC1(C)C (some centres undefined)	43%	2%	2	11	-20%	-11%
SMILES	HP1b chromo inh	BAZ2B block	CtBP-E1A blk	Six1-Eya2 blk	G9a inh	JMJD2A Tudor
COc1ccc(/C=C2/C(=N)N3N=C(CC(=O)N4CCCC4)SC3=NC2=O)cc1OC	18%	-15%[57.1 µM]	-5	-2	19%	-14%
CON(C)S(=O)(=O)c1ccc2c(c1)N(Cc1ccc(C)cc1)C(=O)C1CCCN21 (centres undefined)	38%	-22%	-7	3	25µM*	-17%
Cc1cc(NC(=O)CSc2nnc(-c3cccc(F)c3)n2N)no1	29%	-10%	3	-4	-16%[2.33 µM]	-17%
Cc1ccc2c(c1)C(=O)C(=O)N2CCCOc1ccccc1C	?	-17%	22	0	-38%	40µM*
CC(C)COC(=O)CNc1n[nH]c(=S)[nH]c1=O	-2%	4%	9	-1	-8%[12.7 µM]	50µM*
CCOC(=O)c1c(NC(=O)c2ccc(OC)c(OC)c2)sc2c1CCCCC2	-4%	2%	.	.	8.9µM*	-15%
CCCCN(CCCC)CCNC(=O)CSCc1ccc(C)cc1	-32%	50µM*	-3	-12	3.5µM*	6.3µM*
CCOC(=O)[C@H](CCc1ccccc1)N[C@@H](C)C(=O)N1C(C(=O)O)C[C@@H]2CCC[C@@H]21 (some centres undefined)	67%	6%	4	-1	6%[12.7 µM]	-5%
Cc1ccccc1-n1c(SC2CCOC2=O)nnc1-c1ccncc1 (centres undefined)	54%	-20%	1	1	?	-15%
Cc1noc(NS(=O)(=O)c2ccc(NC(=O)CSc3nc4c(cc3C#N)CCC4)cc2)c1C	-1%	?	-16	-22	7.1µM*	25µM*
CC(C)CNC(=O)COC(=O)c1c2c(nc3ccccc13)/C(=C\c1cccs1)CC2	112%	.	42	42	.	40%
O=C(NNS(=O)(=O)c1ccc(F)cc1F)c1csc(-c2cccnc2)n1	12%	2%	.	9	.	-16%
CN1CCN(c2ccc(S(=O)(=O)N3CCCCC3)cc2NC(=O)COc2cccc(Cl)c2)CC1	-36%	?	-7	-15	40µM*	?
Cc1ccc(N/N=C(\Cc2nc3ccccc3[nH]2)c2ccccc2)cc1	?	?	-6	-16	7.1µM*	?
CN(C)c1ncc2nc(-c3ccc(F)cc3)c(=O)n(-c3ccccc3)c2n1	.	.	.	.	21%[0.501 µM]	.
Cc1cc(N(C)N)nc(NC(=O)NS(=O)(=O)c2ccccc2Cl)n1	25%[57 µM]	28µM*	-94*	-74*	18%	28µM*
COc1ccc(-n2c(=O)c(-c3cccs3)nc3cnc(Oc4ccccc4)nc32)cc1	.	.	.	.	1%[12.7 µM]	.
CCCNC(=O)C1(C)CCCN(C(=O)c2ccccc2OC)C1 (centres undefined)	.	.	9	1	.	.
CCCOC(=O)c1c(-c2ccc(C)cc2C)csc1NC(=O)C1C2CCC(O2)C1C(=O)O (centres undefined)	?	-6%	2	-7	13µM*	71µM*
CCOC(=O)C[C@@H]1OC[C@H](C(C)C)N1S(=O)(=O)c1ccc(C)cc1	.	.	6	2	.	.
CCC(CO)Oc1cc(NCc2ccccc2O)c2ncn(C(C)C)c2c1 (centres undefined)	-17%	.	-12	-24	.	?
COc1ccc(NC(=O)c2cccc(-n3c(C)ccc3C)c2)c(OC)c1	-1%	?	-14	-14	7%[59 µM]	-17%
